Assay outcomes (PubChem BioAssay)
Nrf2 block: inhibitors of Nrf2 signaling; A549 ARE-Fluc reporter, luciferase luminescence, 18-24 h; Potency, µM (series often up to 46 µM), most hits filed as inhibitors; 2.1% of 360,000 active; AID 504444; further: nearly all actives have a fitted effect of over 60% in size
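Concentration-response testing used A549 ARE_Fluc cells at 5000 cells/well. Following an 18-24 h compound incubation, viability was read by fluorescence (Ex 405/Em 525) and luciferase output by luminescence.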
Rango complex inh: Rango-importin beta binding inhibition; Q14974; Rango CFP/YFP FRET sensor + importin beta, 45 min; Potency, µM (doses to about 92.2 µM); 0.031% of 340,000 active; AID 540263; calls by dose curve; further: nearly all actives have a fitted effect of over 15% in size
Target sequence (Q14974 whole entry, looked up): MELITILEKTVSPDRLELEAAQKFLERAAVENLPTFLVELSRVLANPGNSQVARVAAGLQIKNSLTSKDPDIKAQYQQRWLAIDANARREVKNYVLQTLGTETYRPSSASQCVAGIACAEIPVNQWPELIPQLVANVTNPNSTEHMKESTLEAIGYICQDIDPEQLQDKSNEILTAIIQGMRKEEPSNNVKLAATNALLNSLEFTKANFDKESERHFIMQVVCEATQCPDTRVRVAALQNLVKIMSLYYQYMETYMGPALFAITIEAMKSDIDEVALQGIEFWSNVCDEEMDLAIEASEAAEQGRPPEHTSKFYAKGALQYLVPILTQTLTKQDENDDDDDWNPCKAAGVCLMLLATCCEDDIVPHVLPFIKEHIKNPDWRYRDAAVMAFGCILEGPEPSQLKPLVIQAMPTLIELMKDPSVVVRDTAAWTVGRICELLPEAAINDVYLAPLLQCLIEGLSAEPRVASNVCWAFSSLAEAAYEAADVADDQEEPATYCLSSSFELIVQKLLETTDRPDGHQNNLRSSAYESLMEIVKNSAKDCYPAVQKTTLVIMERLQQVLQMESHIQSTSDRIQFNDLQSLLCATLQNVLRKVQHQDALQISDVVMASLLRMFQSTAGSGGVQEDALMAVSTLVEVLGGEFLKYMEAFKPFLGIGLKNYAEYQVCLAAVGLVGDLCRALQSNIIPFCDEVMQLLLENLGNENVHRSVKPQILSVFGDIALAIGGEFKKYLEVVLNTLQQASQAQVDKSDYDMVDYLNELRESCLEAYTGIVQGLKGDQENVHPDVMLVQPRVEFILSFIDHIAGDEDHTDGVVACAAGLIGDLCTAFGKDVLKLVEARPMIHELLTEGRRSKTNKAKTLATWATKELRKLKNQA
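Inhibition scored from the CFP 486 nm/YFP 530 nm FRET ratio 45 min after adding 0.125 microM importin beta to 50 nM Rango biosensor preincubated 5 min with compound (room temperature, PBS with DTT, Tween-20, BSA). No-importin wells as positive control.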
Rango release inh: inhibitors of RanGTP-induced Rango-importin beta complex dissociation; O95149+P62826; Biochemical FRET Rango-importin beta, RanGTP-induced dissociation; Potency, µM (highest dose often 46.1 µM); 0.071% of 340,000 active; AID 540253; calls by dose curve; further: nearly all actives have a fitted effect of over 45% in size
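Recombinant Rango FRET biosensor (EYFP–snurportin 1 IBB–cerulean CFP10) at 0.1 uM premixed with 0.25 uM importin beta in PBS, 1 mM DTT, 0.02% Tween-20, 0.1% BSA. Compound added 5 min; RanGTP-RCC1 (0.6 uM Ran, 2 mM GTP, 0.2 uM RCC1) then triggers release, read at 45 min.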
Nrf2 ARE act: activates Nrf2 signaling | AREc32 ARE-luciferase reporter (MCF7-derived line), luminescence, 24 h | Potency, µM (top dose mostly 46.1 µM), actives largely listed as activators | AID 624171 | 0.31% of 410,000 active; further: nearly all actives have a fitted effect of over 65% in size
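ARE activation measured as luciferase luminescence (Steady-Glo, 30 min RT) in AREc32_Fluc cells after 24 hr compound exposure at 37 deg C, 5% CO2; cells seeded overnight at 1000/well in OPTI-MEM, 5% FBS.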
A549 tox-1: A549 cytotoxicity, counter-screen for Nrf2 inhibitors; A549 ARE-Fluc cells, CellTiter-Fluor viability, 18-24 h; AID 504648; 0.16% of 390,000 active; Potency, µM (highest dose often 46 µM), hits mostly inhibitors
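A549 ARE-Fluc cells in 5% FBS OPTI-MEM, 5000 cells/well, rested 2 h then exposed to compounds in concentration-response for 18-24 h at 37 °C. Viability by CellTiter-Fluor fluorescence (Ex 405/Em 525) after 30 min; luciferase luminescence (BugLite, 15 min, RT) read afterwards.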
FLuc counter 3: firefly luciferase inhibition, Nrf2 hit validation; purified firefly luciferase, luminescence inhibition; 4% of 1,400 active; shares compounds with Nrf2 block; AID 720522; Potency, µM (top dose mostly 57.5 µM), hits mostly inhibitors; further: nearly all actives have a fitted effect of over 65% in size
A549 tox-2: counter-screen for Nrf2 inhibitors: cytotoxicity in A549 ARE cells | 2% of 1,400 active | A549 ARE-Fluc cells, cytotoxicity counterscreen | shares compounds with Nrf2 block | Potency, µM (doses to about 46.1 µM), hits mostly inhibitors;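 further: cells exposed to compounds for 18 to 24 hours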
ARE-Fluc inh: Nrf2 inhibition confirmed, A549 ARE-luciferase. Potency, µM (top dose mostly 46.1 µM), most hits filed as inhibitors. 74% of 1,400 active. A549 ARE-firefly luciferase reporter, luminescence. shares compounds with Nrf2 block. AID 720524; further: nearly all actives have a fitted effect of over 65% in size
Numbers stand for hits; . = inactive; ? = inconclusive; / = not tested or not shown; [ ] = dose if it differs, or a comment. Only some compounds are listed: those with a hit (about 2.3% of all), similar ones and a draw of the others. Unless noted, the call rests on the fitted dose curve; in most records, active means well fitted curve in the direction sought with a large enough effect; inconclusive means small, poorly fitted or top-dose-only effect, or another doubt; inactive means no such curve, though single readings can be large; an effect the other way counts as inactive or inconclusive.

SMILES	Nrf2 block	Rango complex inh	Rango release inh	Nrf2 ARE act	A549 tox-1	FLuc counter 3	A549 tox-2	ARE-Fluc inh
COC(=O)C1=C(c2ccc(F)cc2OCc2ccccc2)C[C@@H]2CC[C@H]1N2C(=O)N1CCCCC1	?	.	.	.	.	/	/	/
Cc1ccccc1N(CC(=O)NC1CCCC1)C(=O)c1csnn1	.	.	.	.	.	/	/	/
C[C@H]1[C@@H](OS(=O)(=O)O)C[C@@H]2C[C@H]([C@@H](O)c3cc(=O)[nH]c(=O)[nH]3)NC3=NC[C@H]1N32	0.65µM	.	.	.	.	.	/	0.23µM
CCc1nn2c(=O)c(C)c(N3CCNCC3)nc2s1	.	/	/	/	.	/	/	/
CSc1ccccc1NC(=O)CN(C)CC(=O)c1[nH]c(C)c(C(C)=O)c1C	?	.	.	.	.	/	/	/
CN(C)c1nc(OCc2ccccc2)c2ncc(=O)[nH]c2n1	?	.	.	.	.	/	/	/
O=C(O)c1cccc2nc3ccccc3nc12	2.3µM	.	.	.	.	.	.	3.3µM
CN(C)c1c([N+](=O)[O-])cc(N2C(=O)C=CC2=O)cc1[N+](=O)[O-]	?	.	.	.	?	/	/	/
Cc1cccc(Cc2cnc(NC(=O)c3ccc4c(c3)CC(c3ccccc3)OC4=O)s2)c1 (stereo unspecified)	?	/	/	.	.	/	/	/
O=C(CCS(=O)(=O)c1ccccc1)Nc1nnc(-c2ccco2)o1	.	.	.	?	.	/	/	/
CCN1CC=C(c2c[nH]c3ccccc23)CC1	1.3µM	.	.	.	?	.	?	0.033µM
C[n+]1c2cc(N)ccc2cc2ccc(N)cc21	1.5µM	?	?	.	?	.	.	1.6µM
C=C1C(=O)O[C@@H]2C[C@@H](C)[C@@H]3C=CC(=O)[C@@]3(C)[C@@H](OC(=O)CC(=O)O[C@H]3[C@@H]4C(=C)C(=O)O[C@@H]4C[C@@H](C)[C@@H]4C=CC(=O)[C@]43C)[C@H]12	2.6µM	.	.	.	15µM	?	2.9µM	2.1µM
Cc1ccc(F)cc1NC(=O)c1ccc(Cn2nc(N3CCN(c4ccccc4)CC3)ccc2=O)o1	7.3µM	/	/	.	.	.	.	12µM
CC1=CC(C)CC(C)OC(=O)CC(c2ccc(O)cc2)NC(=O)C(Cc2c(Br)[nH]c3ccccc23)N(C)C(=O)C(C)NC(=O)C(C)C1 (stereo unspecified)	0.58µM	.	.	.	1.8µM	.	?	1.5µM
CCOC(=O)C1(CCc2ccccc2)CCN(Cc2cccc3c2OCO3)CC1	?	.	.	.[9.22 µM]	.	/	/	/
CCCCNC(=O)/C(C#N)=c1\s/c(=C\c2ccccc2OC(F)F)c(=O)n1CCCOC	.	.	?	.	.	/	/	/
O=C(Nc1ccccc1F)Oc1cccc(OC(=O)Nc2ccccc2F)c1	?	.	.	.	.	/	/	/
O=C1C=CC2C3C(=O)N(c4ccccc4)C(=O)C3C1N2Cc1ccccc1 (stereo unspecified)	.	.	.	?	.	/	/	/
CCOC(=O)CCCc1cc[c]([Sb](=[O])([OH])[OH])cc1	.	/	/	/	.	/	/	/
